Source: PubChem BioAssay
Hits are enriched below; roughly 3.5% of the tested compounds scored in any of these assays.
MITF primary: blocks human microphthalmia-associated transcription factor; inhibition, % at 2.6 µM; 650,000 tested, 0.91% active; AlphaScreen MITF homodimerization, bead proximity signal; O75030; in the data active means inhibition above about 50%;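 further: 0% = vehicle wells with protein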
Target sequence (O75030 whole entry, looked up): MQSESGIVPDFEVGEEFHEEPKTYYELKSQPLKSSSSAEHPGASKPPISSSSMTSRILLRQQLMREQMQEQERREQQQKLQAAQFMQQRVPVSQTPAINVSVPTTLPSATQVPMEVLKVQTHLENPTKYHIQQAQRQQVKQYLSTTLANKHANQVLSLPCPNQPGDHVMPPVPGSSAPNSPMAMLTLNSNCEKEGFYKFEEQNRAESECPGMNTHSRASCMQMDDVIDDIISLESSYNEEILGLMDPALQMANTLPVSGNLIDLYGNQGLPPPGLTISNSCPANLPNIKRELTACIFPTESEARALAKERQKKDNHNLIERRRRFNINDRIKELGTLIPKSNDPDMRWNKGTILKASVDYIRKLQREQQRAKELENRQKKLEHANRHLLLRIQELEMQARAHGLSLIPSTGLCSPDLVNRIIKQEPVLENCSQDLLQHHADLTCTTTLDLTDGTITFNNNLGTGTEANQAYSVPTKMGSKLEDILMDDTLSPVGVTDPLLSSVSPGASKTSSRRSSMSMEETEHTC
GPR151 ag: activators of human GPR151; Q8TDV0; AID 1508602; activation, % at 11.2 µM; 650,000 tested, 1% active; PathHunter beta-arrestin GPR151 cells, luminescence; in the data active means activation above about 4.9%;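 further: 0% = median of compound wells and 100% = cells with positive control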
TEAD-YAP block: TEAD-YAP interaction inhibition; inhibition, % at 9.12 µM; HEK-TIYL cells, TEAD-Gal4/YAP UAS-luciferase luminescence; 640,000 tested, 1.4% active; AID 1259422; in the data active means inhibition above about 32%;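 further: 0% = median of test compound wells and 100% = reference inhibitor wells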
FBW7 activator: human FBW7 E3 ligase activation, primary screen. normalized activity (activation), % at 26.1 µM. Q969H0. 650,000 tested, 0.13% active. AlphaScreen FBW7–phospho-cyclin E peptide binding, activator screen; in the data active means normalized activity above about 1.9%;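 further: purified mutant Fbw7 with reduced substrate affinity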
* hit, by the source's call; . = no result shown.

SMILES	MITF primary	GPR151 ag	TEAD-YAP block	FBW7 activator
CC(C)OCCCNC(=O)c1ccc(CN2CCc3ccccc3C2)cc1	15	0	11	2.0*
Cn1c(=O)cc(N2CCN(c3ccc(F)cc3)CC2)[nH]c1=O	-14	5	1	0
O=C(O)c1ccc(NCc2ccc(Cl)cc2)c([N+](=O)[O-])c1	2	-1	38*	0
C=CCn1c(SCC(=O)Nc2ccc3c(c2)OCCO3)nnc1-c1cccs1	10	0	51*	0
CC(=O)c1c(C)oc2ccc(N(C(=O)c3cccc([N+](=O)[O-])c3)S(=O)(=O)c3ccccc3)cc12	13	1	13	0
CC1=C(C(=O)OCC(C)C)C(c2ccc(N(C)C)cc2)NC(=O)N1 (centres undefined)	18	0	-1	0
Cc1ccc(NC(=O)/C(C#N)=C/c2ccccc2O)cc1	-16	2	49*	0
COc1ccc(-c2nc(NCCOc3ccccc3)c3ncn(CCN4CCCC4=O)c3n2)cc1	11	-1	34*	0
Cc1nc2ccccc2n1Cc1nnc(-c2ccccc2)o1	4	2	40*	0
O=C(c1cccs1)N1CCCC(c2nc(-c3ccncc3)ncc2-c2ccccc2)C1 (centres undefined)	-6	1	51*	0
O=C(N/N=C/c1cc(Br)ccc1O)c1cccs1	31	0	40*	0
Cc1ccc(S(=O)(=O)N(CC(=O)NCc2ccncc2)Cc2ccccc2)cc1	24	-1	-2	1.9*
Cc1ccccc1OCC(=O)Nc1nccs1	3	-10	50*	0
Cc1cccc(-n2cc(-c3ccccc3)c3c(NCCN4CCOCC4)ncnc32)c1	14	-2	-6	0
Cc1ccc(SCC(=O)NC2CC2)cc1	15	-1	-19	0
COC(=O)C1=CN(Cc2ccc(OC)c(OC)c2)C=C(C(=O)OC)C1c1ccc(Br)cc1	4	-2	3	1.9*
Nc1ccccc1SC1=CS(=O)(=O)c2ccccc21	6	0	-5	0
OCCC1CN(Cc2ccc(-c3ccco3)cc2)CCN1Cc1cccs1 (centres undefined)	-5	1	-12	0
COc1ccc(CN2CCN(C(=O)c3cc(OC)c(OC)c(OC)c3)CC2)c(OC)c1	38	0	1	0
O=C(NCc1nc(NCCCc2ccccc2)c2ccccc2n1)c1ccsc1	-9	0	34*	0
CC(=O)c1ccc(NC(=O)C(C(F)(F)F)C(F)(F)F)cc1	-2	0	-44	0
CCC(C)N(CC(=O)Nc1cccc(C)c1C)C(=O)CCl (centres undefined)	-14	0	69*	0
CS(=O)(=O)c1ccc(N2CCCCC2)c(F)c1	1	2	-17	0
CC(C)(C)P(=NC(=S)NCCCO)(N1CCCCCC1)N1CCCCCC1	16	1	73*	0
CN(C)CCNC(=O)c1ccc2c(c1)CC(c1nc3ccc(-c4ccnc(N)n4)cc3[nH]1)CO2 (centres undefined)	38	-1	-2	0
SMILES	MITF primary	GPR151 ag	TEAD-YAP block	FBW7 activator
COc1cc2c(cc1O)CCC1C2CC[C@@]2(C)C1CC[C@@H]2O (some centres undefined)	12	0	.	0
CCN(CC)c1ccc(NC(=O)c2ccc3c(c2)C(=O)N(c2ccccn2)C3=O)c(C)c1	-5	1	0	0
OCC1CCCN1c1cc(NCCc2ccc(O)cc2)ncn1 (centres undefined)	10	-1	48*	0
CC1CN(C(=O)/C=C/c2ccc(Cl)cc2)CC(C)O1 (centres undefined)	17	0	5	0
COCCNC(=S)NNC(=O)CSCc1ccccc1Br	21	1	1	2.8*
COc1ccc(CN2CCN(Cc3cc(OC)ccc3O)CC2)cc1	83*	0	-1	0
CCN(CC)CCn1c(=N)n(CC(=O)c2ccc(C)cc2)c2ccccc21	18	0	13	3.3*
COc1ccc(C(=O)N2CCN(Cc3ccc(SC)cc3)CC2)cc1	37	-2	43*	0
CCOc1ccccc1Nc1nnc(SCc2nc3ccccc3c(=O)[nH]2)s1	4	-1	-9	0
CCOC(=O)Nc1ccc2c(c1)N(C(=O)OCC)c1ccccc1CC2	5	0	48*	0
COc1cc(/C=C\C(=O)NCCCC(=O)Nc2cccc3cccnc23)cc(OC)c1OC	20	-2	9	0
CC1=C(C(=O)OCC(C)C)C(c2ccccc2F)C2=C(CC(c3cccs3)CC2=O)N1 (centres undefined)	4	-2	33*	0
O=C1/C(=C/c2ccncc2)CCC/C1=C\c1ccncc1	-2	0	59*	0
CN(C)c1ccc2c(c1)OC(N)=C(C#N)C2c1ccc(C(F)(F)F)cc1 (centres undefined)	-9	2	9	0
COc1cccc(C(=O)/C=C/Nc2ccc([N+](=O)[O-])cc2OC)c1	1	0	35*	0
CCc1cc2c(NCCc3ccccc3)ncnc2s1	0	2	36*	0
COc1ccccc1N1CCN(C(=O)C(=O)N/N=C/c2c(Cl)cccc2Cl)CC1	8	2	7	0
CC(=O)NCc1ccc(-c2nc3ccccc3s2)cc1	-4	-5	-3	0
CCN1/C(=C/c2ccc3cc(C)ccc3[n+]2CC)Sc2c(C)cc(C)cc21	5	0	73*	0
CCOc1ccc(NC(=O)CC2SC(=Nc3ccccc3)NC2=O)cc1 (centres undefined)	3	0	4	0
COc1ccc(/C=N/NC(=O)c2cc(C(C)(C)C)[nH]n2)cc1O	0	1	-3	0
CC(C)N(CCNc1nc(-c2ccc(N3CCOCC3)nc2)nc2c1ncn2-c1ccsc1)C(C)C	6	0	43*	0
CCCCOC(=O)c1cccc(NC(=O)c2ccc(C(C)(C)C)cc2)c1	-7	1	52*	0
O=C(Nc1ccc2oc(-c3cc(Cl)ccc3Cl)nc2c1)c1cccc(I)c1	12	0	-9	0
Cc1ccc(S(=O)(=O)Nc2ccccc2C(=O)Nc2nc3ccc(Br)cc3s2)cc1	-16	1	55*	0
COC(=O)c1ccc(N=Cc2c(O)n(C)c(=O)[nH]c2=O)cc1	0	-1	-3	0
